This is an account of results in PubChem BioAssay (NCI).

SMILES strings stand for the structures. About 83,000 compounds went through this panel and 20% of them were active in at least one assay; those are over-represented in the sample as a whole.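 Note: values are percent growth. 100 is the growth of untreated cells, values between 100 and 0 indicate rising inhibition; between -100 and 0 indicates cell death.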 Values without a mark were called inactive. Active and inactive are the calls of the source.

The assay deals with HOP-92 NSCLC. The assay can be described thus: NCI-60 one-dose screen, 48 h (100 = growth as untreated, 0 = no growth, -100 = all killed). As to conditions: 10 µM unless noted. How it is done:
Growth inhibition of the HOP-92 human Non-Small Cell Lung tumor cell line is measured as a screen for anti-cancer activity. Cells are grown in 96 well plates and exposed to the test compound for 48 hours. Compounds are tested at a single concentration, which is 10^-5 M for most compounds. The reported endpoint is percent growth (GI% or GIPRCNT), where numbers from 0 - 100% represent growth inhibition, and numbers from -100% - 0 represent cell death. For example, a value of 40 represents 60% growth inhibition. A value of 0 means no net growth occurred over the course of the experiment. A value of -40 indicates 40% of cells at the beginning of the experiment died by the end of the experiment. A value of -100 means all cells are dead at the end of the experiment.
NCI-60 Human Tumor Cell Lines Screen was performed using the standard one-dose NCI protocol, which is described in more detail at https://dtp.cancer.gov/discovery_development/nci-60/default.htm.
Compounds with GIPRCNT values below 10 were considered active. Activity score was based on GIPRCNT using the following formula: […]
Score is 0 for GIPRCNT values of 100 or above, 50 for GIPRCNT values of 0, and 100 for GIPRCNT values of -100.
On to `Cc1cc(C(=O)Nc2ncc(Cc3cccc(C(F)(F)F)c3)s2)c2ccccc2n1`, for which the growth was 28%.

Regarding `CN1CCN(C(=O)c2ccc(NC(=O)c3cc4c(nn3)NCCN4Cc3cc(Cl)ccc3Cl)cc2)CC1`, the growth was 67.2%.

On to `Cc1ccc(C(=O)c2ccc(CC(=O)N/N=C/c3ccccc3O)n2C)cc1`, for which the growth is 98.6%.

On to `CCOC(=O)c1ccc(NC(=O)c2nc(-c3cc(OC)c(OC)c(OC)c3)n(-c3ccc(Cl)cc3)n2)cc1`, for which the growth is 71.8%.

On to `Cc1sc2nc(NCCc3c[nH]c4ccc(Cl)cc34)[nH]c(=O)c2c1C`, for which the growth was 46%.

Consider `O=C(C[C@]1(O)C(=O)Nc2ccccc21)c1cccc(C(F)(F)F)c1`, for which the growth was 77.3%.

In the case of `CCOC(=O)c1c(C(=O)c2cn(C)c3ccc(Br)cc23)c(-c2cn(C)c3ccc(Br)cc23)n(NC(=O)OC(C)(C)C)c1C`, the growth is 4.73% [100 µM] (active).

As to `Cn1c(=O)cc2c3c(c(NCCCO)ccc31)C(=O)c1ccccc1-2`, the growth is 74.8%.

`COc1ccc(/C=C(\C#N)n2nnc3cc(F)c(F)cc32)cc1`: the growth was 72.3%.

Turning to `COc1ccc(C(C)=O)cc1S(=O)(=O)Nc1c(N)nc(SC)[nH]c1=O`, the growth was 115%.

`COc1ccc(/C=C/C(=O)c2cccc(OCCCCOc3cccc(C(=O)/C=C/c4ccc(OC)c(OC)c4)c3)c2)cc1OC`: the growth was 55.3%.

On to `COc1ccc2c(c1)c(-c1nc(-c3c[nH]c4ccncc34)cs1)cn2C`, for which the growth was 35.8%.

Take `COC(CC(F)F)c1cn(S(=O)(=O)c2ccc(C)cc2)c2ccccc12` (stereo not given): the growth is 40.8%.

With `c1csc(-c2ccc(CNc3c4ccccc4nc4ccccc34)cc2)c1`, the growth was -2.1% (active).

In the case of `CCOC(=O)C1=C(c2ccccc2)N=C2SC=C(c3ccc(Cl)cc3)N2C1c1ccc(Cl)cc1` (stereo not given), the growth is 69.8%.

Take `CCCCNC(=O)Oc1ccc(/C(=C(/C)Cc2ccc(OC)cc2)c2ccc(OCCN(CC)CC)cc2)cc1`: the growth was 52.6%.

Consider `O=S(=O)(NCCCNc1nccc(-c2c(-c3ccc(F)c(O)c3)nc3sccn23)n1)c1ccccc1`, for which the growth was 55.4%.

Regarding `C=C(CBr)[C@@H]1CC[C@]2(C(=O)O)CC[C@]3(C)[C@H](CC[C@@H]4[C@@]5(C)CCC(=O)C(C)(C)[C@@H]5CC[C@]43C)[C@@H]12`, the growth is 72.3%.

For the molecule `C=C(C)[C@@H]1CCC[C@]2(COS(=O)(=O)c3ccc(C)cc3)CC[C@]3(C)[C@@H](CC[C@@H]4[C@@]5(C)CCCNC(C)(C)[C@@H]5CC[C@]43C)[C@@H]12`, the growth is 19%.

Take `O=C(Nc1nc2ccc(C(=O)N3CCN(/C=C/c4ccccc4)CC3)cc2s1)c1ccc(NCCc2ccccc2)c([N+](=O)[O-])c1`: the growth is 51.8%.

`COc1ccc(/C=C(\C#N)n2nnc3cc(Cl)ccc32)cc1`: the growth is -2.3% (active).

For the molecule `CCc1ccc(CCCC(=O)O)cc1`, the growth is 91.1%.

As to `Clc1cc(Cl)c(Cl)c(-c2nnc(SCc3ccncc3Br)o2)c1`, the growth was 84.4%.

As for `C=C1C(=O)O[C@H]2[C@H]1CC/C(COC(=O)c1cc3ccccc3s1)=C\CC[C@@]1(C)O[C@@H]21`, the growth was -74.4% (active).

For the molecule `Cn1cc(-c2nonc2-c2cn(C)c3ccccc23)c2ccccc21`, the growth is 48.8%.

For `CC(C)C1=NOC(=O)C1=Cc1cn(-c2ccccc2)nc1-c1ccc(F)cc1`, the growth is 89.8%.

In the case of `O=S(=O)(NCCCNc1nccc(-c2c(-c3ccc(F)c(O)c3)nc3occn23)n1)c1ccc(Cl)cc1`, the growth was 68.8%.

`NC(=O)c1cc(I)ccc1NC(=O)/C=C/c1ccccc1`: the growth was 0.535% (active).

`Nc1nc(N)c(-c2ccc(Cl)c(Cl)c2)c(CBr)n1`: the growth is 99%.

As to `Nc1ncnc2c1N=C(c1ccc(Br)cc1)CC(c1cccc(Nc3ccnc4cc(C(F)(F)F)ccc34)c1)N2` (stereo not given), the growth was 41.4%.

On to `O=C(Nc1ccc(Oc2cccc(F)c2)c(Cl)c1)c1cccnc1`, for which the growth was 63.4%.

Regarding `CCC(C)N(CCNc1cc(OC)cc2cccnc12)CC(C)C` (stereo not given), the growth is 105%.

Regarding `O=C(CN1CCOCC1)Nc1nc(-c2cc3ccccc3oc2=O)cs1`, the growth was 90.7%.

In the case of `c1ccc([P+](c2ccccc2)(c2ccccc2)c2ccc3c4ccc([P+](c5ccccc5)(c5ccccc5)c5ccccc5)c5cccc(c6cccc2c63)c54)cc1`, the growth is 9.54% (active).

`CSc1nc2ccccc2cc1/C=[N+](\[O-])c1ccccc1`: the growth is 53.2%.

Turning to `N=C(N)c1ccc(-c2ccc(-c3ccc(Cl)c(Cl)c3)s2)nc1`, the growth was 77.3%.

Consider `Cc1nc2sc(C(=O)Nc3cccc4ccccc34)c(N)c2cc1C(O)c1ccccc1` (stereo not given), for which the growth is 34%.

With `COc1cc2cc(NCc3cccc(Cl)c3)nc(C)c2cc1OC`, the growth is 57.8%.

As to `COc1cccc(CNc2ccc3ncnc(Nc4ccc(F)c(Cl)c4)c3c2)c1`, the growth is 76.8%.

In the case of `O=c1[nH]c(-c2ccccc2)nc2sc3cc(O)ccc3c12`, the growth is 94.8%.
